# From PubChem BioAssay
# Hits are enriched below; roughly 4.1% of the tested compounds scored in any of these assays.
# TROY signal inh = inhibitors of TROY-driven NF-kB signaling, primary screen, Q293 LMP1-TROYcd cells, NF-kB luciferase, uHTS; Q293 LMP1-TROYcd NF-kB luciferase reporter, 4 h; inhibition, % at 10 µM; 360,000 compounds, 0.98% hits;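 active = compounds whose plate-normalised and pattern-corrected inhibition of the luciferase reporter signal at the single screening dose is 50% or more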
# TWEAK Fn14 block = inhibitors of TWEAK-Fn14 signaling, primary screen, luciferase reporter cells, uHTS; TWEAK-stimulated Fn14 reporter cells, luciferase luminescence, 8 h; inhibition, % at 10 µM; 360,000 compounds, 2% hits; AID 1159606, 2016; in the data active = inhibition above about 50%
# EBV LMP1 NFkB = EBV LMP1-driven NF-kappaB luciferase reporter inhibitors, primary screen, cell-based, luminescence, single point; LMP1-induced NF-kappaB luciferase reporter cells; 350,000 compounds, 0.69% hits; inhibition, % at 12.5 µM; AID 504558, 2011; in the data active = inhibition above about 41%
# Peg3 prom inh = Peg3 promoter-driven luciferase inhibitors, primary screen, cell-based, HeLa, luciferase luminescence; inhibition, % at 20 µM; 360,000 compounds, 1.7% hits; HeLa PEG-Prom luciferase reporter, overnight;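 active = inhibition of at least 50% at 20 µM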
# TRPM1 prom inh = inhibitors of MITF-dependent TRPM1 promoter reporter, primary screen, cell-based, SK-MEL-5, single point, luciferase. SK-MEL-5 TRPM1 promoter luciferase, 24 h. inhibition, % at 12.5 µM. 330,000 compounds, 0.83% hits;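 active = mean inhibition across replicates of 60% or more, whatever share of single replicates reaches that level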
# Shn3 inh set2 = reduction of Shn3 3'UTR firefly luciferase signal, primary screen, Schnurri-3 inhibitor project, cell-based, Clone20 osteoblasts, set 2 | 360,000 compounds, 0.52% hits | AID 588674, 2011 | Clone20 osteoblast Shn3 3'UTR firefly luciferase, 24 h | inhibition, % at 12.5 µM;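 active = mean inhibition of at least 75% with every replicate also reaching 75%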
# A number is an active result; 0 = inactive; - = no result given.
SMILES,TROY signal inh,TWEAK Fn14 block,EBV LMP1 NFkB,Peg3 prom inh,TRPM1 prom inh,Shn3 inh set2
O=C1CC(=O)N(c2ccc(Cl)cc2)C(=O)N1,0,0,63.6,0,0,0
O=P1(NCc2ccco2)COc2ccccc2OC1,0,0,0,0,0,0
O=c1[nH]c2ccccc2n1C1CCN(C(c2ccccc2)c2nnnn2-c2ccc3c(c2)OCCO3)CC1 (configuration not stated),0,52.4,-,68.2,-,0
Cc1cc(C)cc(N2C(=O)NC(=O)/C(=C\C=C\c3ccco3)C2=O)c1,0,0,0,67.2,93.8,0
CC1=C(O)C(=O)C=C2C1=CC=C1C2(C)CCC2(C)C3CC(C)(C(=O)O)CCC3(C)CCC12C (configuration not stated),89.4,106.1,87.6,105.1,94.4,94.7
CCCCN1C(=O)/C(=C/C=C/c2ccco2)C(=O)NC1=S,0,0,0,0,0,0
O=[N+]([O-])c1cccnc1N1CCCNCC1,0,0,0,0,0,0
COc1cc(C(=O)NN=Cc2ccc(N(CCCl)CCCl)cc2)cc(OC)c1OC,0,0,0,0,0,0
CC(C)c1ccc(N2C(=O)CC(=O)NC2=O)cc1,0,0,0,0,0,0
CCOc1ccc(N2C(=O)/C(=C/c3ccco3)C(=O)NC2=S)cc1,0,57.0,0,0,0,0
CC(=O)NC(C)Cc1ccccc1 (configuration not stated),-,80.9,0,0,0,0
COc1cccc(OCc2cc(C(=O)N3C[C@H]4C[C@@H](C3)c3cccc(=O)n3C4)no2)c1,0,0,0,0,0,0
O=C1NCN(c2ccccc2)C12CCN(C(c1ccccc1)c1nnnn1-c1ccc3c(c1)OCCO3)CC2 (configuration not stated),0,0,-,0,-,0
Cc1ccc(Oc2cc(NN3CCCCC3)c([N+](=O)[O-])cc2[N+](=O)[O-])c([N+](=O)[O-])c1,0,0,0,0,0,0
O=c1[nH]c2ccccc2n1C1CCN(C(c2nnnn2-c2ccc3c(c2)OCCO3)C2CC2)CC1 (configuration not stated),0,0,-,77.9,-,0
CCc1ccc(N2C(=O)NC(=O)/C(=C\C=C\c3ccco3)C2=O)cc1,0,0,0,91.3,102.3,0
O=c1[nH]c2ccccc2n1C1CCN(C(c2cccs2)c2nnnn2-c2ccc3c(c2)OCCO3)CC1 (configuration not stated),0,0,-,76.6,-,0
O=CC(Br)P(=O)(N1CCOCC1)N1CCOCC1 (configuration not stated),0,0,-,0,-,0
CC(C)c1ccc(N2C(=O)NC(=O)/C(=C/C=C/c3ccco3)C2=O)cc1,0,0,0,74.4,99.4,0
O=C1NC(=O)N(c2ccccc2)C(=O)/C1=C\C=C\c1ccccc1,0,67.4,0,61.3,73.9,0
COC(=O)C1=C(c2cccc(OC)c2OC)C[C@@H]2CC[C@H]1N2C(=O)N1CCCCC1,0,0,0,0,0,0
CC(Cc1ccccc1)NC(=O)NC(C)Cc1ccccc1 (configuration not stated),0,0,0,0,0,0
O=C1NCN(c2ccccc2)C12CCN(C(c1cccs1)c1nnnn1-c1ccc3c(c1)OCCO3)CC2 (configuration not stated),0,0,-,0,-,0
CCOP(=O)(Nc1ccc2c(c1)C(=NNC(N)=S)c1ccccc1-2)OCC,0,0,0,0,0,0
CSCCC(c1nnnn1-c1ccc2c(c1)OCCO2)N1CCC(n2c(=O)[nH]c3ccccc32)CC1 (configuration not stated),0,0,-,74.7,-,0
N[C@@H](Cc1ccc(N(CCCl)CCCl)cc1)C(=O)O,0,0,49.9,0,0,0
CN1CCc2cccc(Cl)c2CC1,0,0,0,0,0,0
NC(Cc1ccc(O)cc1)C(=O)NN=Cc1ccc(N(CCCl)CCCl)cc1 (configuration not stated),0,0,47.5,0,0,0
